{
  "source": "PubChem BioAssay (NCATS)",
  "note": "Records with an inconclusive call do not appear. A number with no mark means an inactive call. The source made the active and inactive calls. Calls come from the whole dose curve; as a rule, active = well fitted curve in the direction sought with a large enough effect; inconclusive = small, poorly fitted or top-dose-only effect, or another doubt; inactive = no such curve, though single readings can be large; an effect the other way counts as inactive or inconclusive. Potency is the fitted concentration of half-maximal effect.",
  "data": [
    {"experiment": "qHTS of pediatric cancer cell lines to identify multiple opportunities for drug repurposing: Confirmatory screen for Rh30 cells (AID 1347126); note: nearly all actives have a fitted effect of over 55% in size; for activity change, negative = cytotoxic: % is set by controls: 0 for no effect and ±100 for the full control effect", "conditions": "Rh30 rhabdomyosarcoma cell viability; series mostly up to 45.9 µM; activity change, negative = cytotoxic: at the top concentration", "method_in_brief": "(§1)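 Cells (500-1,000/well) rested 5 h, then received compounds for 48 h; metabolically active cells were measured by CellTiter-Glo luminescence. Final concentrations spanned up to 46 µM (MIPE, 11-point) or 0.59 nM-46 µM (NPC, 8-point) in primary screens, 11-point in follow-ups.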", "units": {"activity change, negative = cytotoxic": "%"}, "values": [
      {"smiles": "CC(C)(C(=O)NCC(F)(F)C(F)(F)F)C(=O)N[C@@H]1C(=O)Nc2ccccc2-c2ccccc21", "activity change, negative = cytotoxic": -3.16},
      {"smiles": "O=C(Nc1cccc(Br)c1)c1cccc(S(=O)(=O)N2CCCCCC2)c1", "activity change, negative = cytotoxic": -16.9},
      {"smiles": "COc1ccc(-c2coc3cc(O)cc(O)c3c2=O)cc1", "activity change, negative = cytotoxic": -8.99},
      {"smiles": "CC1(C)CCC(CN2CCN(c3ccc(C(=O)NS(=O)(=O)c4ccc(NCC5CCOCC5)c([N+](=O)[O-])c4)c(Oc4cnc5[nH]ccc5c4)c3)CC2)=C(c2ccc(Cl)cc2)C1", "activity change, negative = cytotoxic": -0.57},
      {"smiles": "CCOc1ccc(Nc2nc(-c3c(C)nc4ccccn34)cs2)cc1", "activity change, negative = cytotoxic": -5.64},
      {"smiles": "CN[C@@H](C)C(=O)N[C@H]1CN(C(=O)CC(C)C)CC[C@H]2CC[C@@H](C(=O)NC(c3ccccc3)c3ccccc3)N2C1=O", "activity change, negative = cytotoxic": 15.6},
      {"smiles": "CC1(C)CCC[C@@]2(C)[C@@H]1CC[C@@]1(C)OC(=O)C[C@H]21", "Potency": "0.0185 µM (active)"},
      {"smiles": "NC1=N[C@@]2(c3cc(NC(=O)c4ccc(F)cn4)ccc3F)COC[C@@H]2CS1", "activity change, negative = cytotoxic": 14.5},
      {"smiles": "CO[C@H]1C[C@@H]2CC[C@@H](C)[C@@](O)(O2)C(=O)C(=O)N2CCCC[C@@H]2C(=O)O[C@H]([C@H](C)C[C@@H]2CC[C@H](OCCO)[C@H](OC)C2)CC(=O)[C@H](C)C=C(C)[C@@H](O)[C@@H](OC)C(=O)[C@H](C)C[C@H](C)C=CC=CC=C1C", "activity change, negative = cytotoxic": -24.6}
    ]},
    {"experiment": "qHTS of pediatric cancer cell lines to identify multiple opportunities for drug repurposing: Confirmatory screen for SK-N-SH cells (AID 1347129);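 note: cells exposed to compound for 48 h before viability read; nearly all actives have a fitted effect of over 60% in size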;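 for activity change, negative = cytotoxic: plate controls were DMSO for no effect and bortezomib control for full effect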", "conditions": "SK-N-SH neuroblastoma cell viability; series mostly up to 46.1 µM; activity change, negative = cytotoxic: at the top concentration", "method_in_brief": "as §1", "units": {"activity change, negative = cytotoxic": "%"}, "values": [
      {"smiles": "Cc1[nH]c(C=C2C(=O)Nc3ccc(S(=O)(=O)Cc4c(Cl)cccc4Cl)cc32)c(C)c1C(=O)N1CCC[C@H]1CN1CCCC1", "Potency": "23.5 µM (active)"},
      {"smiles": "O=C(O)CCC1CCC(c2cc(F)ccc2F)(S(=O)(=O)c2ccc(Cl)cc2)CC1", "note": "(stereo not drawn)", "activity change, negative = cytotoxic": 0.391},
      {"smiles": "O=C(Nc1cccc(Br)c1)c1cccc(S(=O)(=O)N2CCCCCC2)c1", "activity change, negative = cytotoxic": -7.52},
      {"smiles": "CC(=O)O[C@]1(C(C)=O)CC[C@@H]2[C@@H]3C[C@H](C)C4=CC(=O)CC[C@]4(C)[C@H]3CC[C@@]21C", "activity change, negative = cytotoxic": 8.47},
      {"smiles": "CC[C@]1(O)C[C@@H]2CN(CCc3c([nH]c4ccccc34)[C@@](C(=O)OC)(c3cc4c(cc3OC)N(C=O)[C@@H]3C45CCN4CC=C[C@](CC)([C@H]45)[C@@H](OC(C)=O)[C@]3(O)C(=O)OC)C2)C1", "note": "(stereo partly drawn)", "activity change, negative = cytotoxic": -9.6},
      {"smiles": "CN[C@@H](C)C(=O)N[C@H]1CN(C(=O)CC(C)C)CC[C@H]2CC[C@@H](C(=O)NC(c3ccccc3)c3ccccc3)N2C1=O", "activity change, negative = cytotoxic": 8.11},
      {"smiles": "CC1(C)CCC[C@@]2(C)[C@@H]1CC[C@@]1(C)OC(=O)C[C@H]21", "activity change, negative = cytotoxic": -21.3},
      {"smiles": "NC1=N[C@@]2(c3cc(NC(=O)c4ccc(F)cn4)ccc3F)COC[C@@H]2CS1", "activity change, negative = cytotoxic": -11.5},
      {"smiles": "CO[C@H]1C[C@@H]2CC[C@@H](C)[C@@](O)(O2)C(=O)C(=O)N2CCCC[C@@H]2C(=O)O[C@H]([C@H](C)C[C@@H]2CC[C@H](OCCO)[C@H](OC)C2)CC(=O)[C@H](C)C=C(C)[C@@H](O)[C@@H](OC)C(=O)[C@H](C)C[C@H](C)C=CC=CC=C1C", "activity change, negative = cytotoxic": 7.55}
    ]}
  ]
}
